These results are taken from PubChem BioAssay (Tox21).

Test [1] is described as follows: Nuclear factor erythroid 2-related factor 2/antioxidant responsive element (Nrf2/ARE) small molecule agonists: qHTS cell viability counter screen in human keratinocytes (AID 1919968; active = well fitted curve in the direction sought with a large enough effect in the repeat runs; an effect the other way counts as inactive or inconclusive; also: nearly all actives have a fitted effect of over 55% in size). In a few lines: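 Stably transfected HaCaT (KeratinoSens), 1,500/well. Test agents in DMSO were applied for 23 h, 37 C/5% CO2. CellTiter-Fluor was incubated 1 h before the fluorescence read.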
For orientation: Quantitative high-throughput screening tests each substance at several concentrations.

A short description of test [2]: Nuclear factor erythroid 2-related factor 2/antioxidant responsive element (Nrf2/ARE) small molecule agonists: luciferase reporter gene qHTS assay in human keratinocytes (AID 1919969; also: nearly all actives have a fitted effect of over 35% in size). (In general: A reporter such as luciferase makes a cellular process visible.)
Test [3] deals with Gonadotropin-releasing hormone receptor (Homo sapiens) (UniProt P30968). Nature of the test: Human gonadotropin-releasing hormone receptor (GnRHR) small molecule agonists, calcium flux assay in GnRHR-HEK293 cells (AID 1920063). Also: nearly all actives have a fitted effect of over 35% in size. In a few lines: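 Stable human GnRHR HEK293 line. 18 h plating, then calcium dye for 1 h at 37 C. Agonist-mode compound addition from DMSO stocks; fluorescence monitored 3 min.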
Sequence of Gonadotropin-releasing hormone receptor (Homo sapiens) (P30968 whole entry, looked up): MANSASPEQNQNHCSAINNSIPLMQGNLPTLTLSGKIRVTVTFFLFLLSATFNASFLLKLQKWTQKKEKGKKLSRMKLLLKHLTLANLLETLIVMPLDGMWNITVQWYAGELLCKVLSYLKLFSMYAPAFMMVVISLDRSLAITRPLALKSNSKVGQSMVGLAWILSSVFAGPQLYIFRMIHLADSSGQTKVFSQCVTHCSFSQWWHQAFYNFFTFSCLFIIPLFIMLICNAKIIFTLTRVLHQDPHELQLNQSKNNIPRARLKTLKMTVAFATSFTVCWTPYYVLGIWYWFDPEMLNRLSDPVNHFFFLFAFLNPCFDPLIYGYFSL
(In general: Calcium assays in cells follow changes in intracellular calcium, usually with a dye or a luminescent sensor.)

The target in test [4] is KiSS-1 receptor (Homo sapiens) (UniProt Q969F8). Nature of the test: Human kisspeptin (KISS1R) small molecule agonists, calcium flux assay in KISS1R-HEK293 cells (AID 1920064; active = well fitted curve in the direction sought with a large enough effect in the repeat runs; an effect the other way counts as inactive or inconclusive). In a few lines: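 After overnight (18 h) culture at 37 C/5% CO2, human KISS1R-HEK293 cells received calcium dye for 1 h, then test compound; emission at 540 nm (excitation 480 nm) was tracked for 3 min.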
Sequence of KiSS-1 receptor (Homo sapiens) (Q969F8 whole entry, looked up): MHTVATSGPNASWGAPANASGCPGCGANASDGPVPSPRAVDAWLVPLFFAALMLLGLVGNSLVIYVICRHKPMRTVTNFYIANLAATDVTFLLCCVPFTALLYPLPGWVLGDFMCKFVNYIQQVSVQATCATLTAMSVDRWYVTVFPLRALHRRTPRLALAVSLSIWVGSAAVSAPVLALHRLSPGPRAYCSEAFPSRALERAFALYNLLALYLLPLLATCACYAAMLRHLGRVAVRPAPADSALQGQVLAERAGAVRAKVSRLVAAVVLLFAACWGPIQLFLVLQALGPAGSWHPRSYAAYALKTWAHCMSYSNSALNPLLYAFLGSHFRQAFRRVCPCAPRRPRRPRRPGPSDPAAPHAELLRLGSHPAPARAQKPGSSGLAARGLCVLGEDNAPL

Test [5] in a line: G protein-coupled receptor (GPCR) small molecule agonists, calcium flux assay: HEK293 wild type cell line counter screen (AID 1920065). Put shortly:
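Following 18 h incubation at 37 C/5% CO2, plates got calcium dye for 1 h; compounds, ATP or DMSO were then pinned in and fluorescence followed kinetically (480/540 nm).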

The nature of test [6]: p53 small molecule agonists, cell-based qHTS assay with human liver microsomes: qHTS cell viability counter screen (AID 1963579). Also: nearly all actives have a fitted effect of over 45% in size. Put shortly:
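Metabolically activated exposure: compounds, human liver microsomes and NADPH (0.5 mg/mL final apiece) were added to p53RE-bla cells seeded 5 h earlier, left 16 h at 37 C, and then assessed for viability by CellTiter-Glo luminescence.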

Test [7] can be described thus: p53 small molecule agonists, cell-based qHTS assay with rat liver microsomes: qHTS cell viability counter screen (AID 1963580). Also: nearly all actives have a fitted effect of over 45% in size. In a few lines:
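Cytotoxicity counter screen: intracellular ATP measured by CellTiter-Glo luminescence in the same wells as the beta-lactamase reporter read, on HCT-116 p53RE-bla cells exposed 16 h at 37 C to compounds with rat liver microsomes and NADPH, each 0.5 mg/mL final.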

Test [8] concerns the target 5-hydroxytryptamine receptor 2A (Homo sapiens) (UniProt P28223). The experiment in a line: 5-hydroxytryptamine receptor 2A (HTR2A) small molecule antagonists, cell-based qHTS assay (AID 1963586). Also: nearly all actives have a fitted effect of over 45% in size. Put shortly: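 CHO cells stably expressing human HTR2A were plated for 18 h at 37 C, then loaded with calcium dye for 1 h. Compounds were preincubated 5 min at room temperature before DOI (4 nM solution) was added. Kinetic fluorescence was read for 3 min.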

Test [9] shares this target. Nature of the test: 5-hydroxytryptamine receptor 2A (HTR2A) small molecule agonists, cell-based qHTS assay (AID 1963587). Also: nearly all actives have a fitted effect of over 30% in size. In a few lines: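 CHO cells stably expressing human HTR2A, plated 18 h, loaded with calcium dye 1 h at 37 C. Agonist mode: compounds added and intracellular calcium fluorescence recorded kinetically for 2 min at 1 sec intervals.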
Test [10] has as its target Muscarinic acetylcholine receptor M1 (Homo sapiens) (UniProt P11229). Nature of the test: Cholinergic receptor muscarinic 1 (CHRM1) small molecule antagonists, cell-based qHTS assay (AID 1963588). Also: nearly all actives have a fitted effect of over 40% in size. In a few lines: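 Compounds were tested at 15 concentrations in three independent runs. Dye-loaded CHRM1-CHO cells were exposed 5 min at room temperature before stimulation by acetylcholine added at 50nM. Intracellular calcium was read kinetically on FDSS for 3 min.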

Test [11] shares this target. The experiment in a line: Cholinergic receptor muscarinic 1 (CHRM1) small molecule agonists, cell-based qHTS assay (AID 1963589). Also: nearly all actives have a fitted effect of over 35% in size. Put shortly: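 Kinetic fluorescence (1 s intervals) of calcium-sensitive dye in human M1 CHO cells after compound addition; cells pre-incubated 18 h at 37 C/5% CO2 and dye-loaded 1 h.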
The nature of test [12]: cAMP Responsive Elements (CRE) small molecule agonists, cell-based qHTS assay (AID 1963590). Put shortly:
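Test agents in DMSO were incubated 3 h at 37 C/5% CO2 with CRE-bla HEK 293T cells seeded 18 h earlier; LiveBLAzer B/G FRET substrate was added and read after 2 h at room temperature.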

Test [13] can be described thus: cAMP Responsive Elements (CRE) small molecule antagonists, cell-based qHTS assay (AID 1963591; active = well fitted inhibition curve with a large enough effect in the signal ratio in the repeat runs, not every such curve was filed as active; the % refers to the signal ratio). In a few lines: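 Reporter line CRE-bla HEK 293T in dialyzed-FBS DMEM; cells preincubated 18 h, treated 3 h with compound plus NKH477 (0.25 uM final); LiveBLAzer FRET, 2 h RT.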
Test [14] concerns the target Beta-2 adrenergic receptor (Homo sapiens) (UniProt P07550). Nature of the test: Adrenergic beta2 receptor (ADRB2) small molecule agonists, cell-based qHTS assay (AID 1963593).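 Also: CHO cells stably overexpressing human ADRB2.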 In a few lines: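 CHO cells stably over-expressing ADRB2 were plated overnight at 37C, then dosed with compounds plus a stimulation mix containing 100uM IBMX and 25uM Ro-20-1724 for 0.5hr at room temperature. cAMP was measured by HTRF competition, 1hr.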

Test [15] deals with D(2) dopamine receptor (Homo sapiens) (UniProt P14416). The experiment in a line: Dopamine D2 receptor (DRD2) small molecule agonists, cell-based qHTS assay (AID 1963594). Also: nearly all actives have a fitted effect of over 35% in size. Put shortly: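 HEK293 cells stably expressing human DRD2, pre-treated with PDE inhibitor Ro20-1724 (0.1 mM final) and compound 10 min at room temperature, then stimulated with NKH477 (200nM […]) for 30 min. cAMP read by HTRF (665/620 nm).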
Sequence of D(2) dopamine receptor (Homo sapiens) (P14416 whole entry, looked up): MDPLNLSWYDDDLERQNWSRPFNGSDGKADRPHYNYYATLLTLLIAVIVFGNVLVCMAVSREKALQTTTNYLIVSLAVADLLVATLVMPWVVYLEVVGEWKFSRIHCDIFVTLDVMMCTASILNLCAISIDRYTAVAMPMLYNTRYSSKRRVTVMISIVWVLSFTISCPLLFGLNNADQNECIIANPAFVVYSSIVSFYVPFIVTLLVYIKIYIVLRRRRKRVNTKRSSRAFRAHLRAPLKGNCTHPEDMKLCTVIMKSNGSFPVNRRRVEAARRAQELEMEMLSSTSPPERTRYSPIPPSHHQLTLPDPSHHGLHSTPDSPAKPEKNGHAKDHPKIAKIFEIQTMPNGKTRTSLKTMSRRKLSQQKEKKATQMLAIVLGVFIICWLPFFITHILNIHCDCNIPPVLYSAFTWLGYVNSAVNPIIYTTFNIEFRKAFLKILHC

Test [16] has the same target. The experiment in a line: Dopamine D2 receptor (DRD2) small molecule antagonists, cell-based qHTS assay (AID 1963595; active = well fitted inhibition curve with a large enough effect in the signal ratio in the repeat runs, with a control signal flat; the % refers to the signal ratio). Put shortly: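 Cells were plated and grown for 24 h at 37 °C. Ro20-1724 (0.1 mM final) went in first, then compound for 10 min. NKH477 (200 nM) with quinpirole (12 nM) followed for 30 min at RT, then HTRF detection reagents for 1 h.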
Test [17] is described as follows: p53 small molecule agonists, cell-based qHTS assay (AID 1963582; active = well fitted activation curve with a large enough effect in the signal ratio in the repeat runs, not every such curve was filed as active; the % refers to the signal ratio; also: potency is read from the fitted curve at half-maximal effect). Put shortly:
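Measured: fluorescence from cleaved LiveBLAzer substrate. System: p53RE-bla cells, 16 h compound treatment at 37 C, 2 h substrate step at room temperature.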

Test [18] has as its target Beta-2 adrenergic receptor (Homo sapiens) (UniProt P07550). Nature of the test: Adrenergic beta2 receptor (ADRB2) small molecule antagonists, cell-based qHTS assay (AID 1963592). Also: series mostly up to about 92 µM; nearly all actives have a fitted effect of over 50% in size. Put shortly:
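Assay format: CHO-ADRB2 cells, 18-20hr seeding at 37C/5% CO2, then compound plus 1nM isoproterenol agonist mix for 0.5hr RT. Homogeneous time-resolved fluorescence cAMP detection after 1hr, expressed as 665/615 nm ratio.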

Results filed as inconclusive are left out. Activity calls are given as the source filed them. Unless noted, calls follow the shape of the full dose curve.

Sequence of Beta-2 adrenergic receptor (Homo sapiens) (P07550 whole entry, looked up): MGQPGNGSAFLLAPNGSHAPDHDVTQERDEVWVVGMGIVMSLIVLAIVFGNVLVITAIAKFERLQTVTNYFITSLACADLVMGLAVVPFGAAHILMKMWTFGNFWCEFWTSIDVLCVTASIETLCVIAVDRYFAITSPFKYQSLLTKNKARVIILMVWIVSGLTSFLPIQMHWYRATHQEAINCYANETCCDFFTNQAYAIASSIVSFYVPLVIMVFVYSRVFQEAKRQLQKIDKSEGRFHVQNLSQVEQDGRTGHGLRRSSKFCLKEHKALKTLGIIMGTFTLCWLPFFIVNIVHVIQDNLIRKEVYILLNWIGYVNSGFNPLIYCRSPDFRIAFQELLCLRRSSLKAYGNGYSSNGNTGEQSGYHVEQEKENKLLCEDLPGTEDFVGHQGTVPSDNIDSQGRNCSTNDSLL
Sequence of Muscarinic acetylcholine receptor M1 (Homo sapiens) (P11229 whole entry, looked up): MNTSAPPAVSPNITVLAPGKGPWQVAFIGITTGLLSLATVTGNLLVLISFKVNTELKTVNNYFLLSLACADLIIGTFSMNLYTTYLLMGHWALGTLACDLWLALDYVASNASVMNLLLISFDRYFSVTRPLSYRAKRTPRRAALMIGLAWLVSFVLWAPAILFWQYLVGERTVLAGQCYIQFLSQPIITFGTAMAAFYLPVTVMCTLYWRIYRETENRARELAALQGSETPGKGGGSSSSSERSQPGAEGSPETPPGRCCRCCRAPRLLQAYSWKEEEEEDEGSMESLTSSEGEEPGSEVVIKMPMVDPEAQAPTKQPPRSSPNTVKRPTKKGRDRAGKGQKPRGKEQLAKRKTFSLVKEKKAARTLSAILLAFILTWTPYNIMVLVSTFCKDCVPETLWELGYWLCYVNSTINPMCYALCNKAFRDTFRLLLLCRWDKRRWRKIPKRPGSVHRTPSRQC
Sequence of 5-hydroxytryptamine receptor 2A (Homo sapiens) (P28223 whole entry, looked up): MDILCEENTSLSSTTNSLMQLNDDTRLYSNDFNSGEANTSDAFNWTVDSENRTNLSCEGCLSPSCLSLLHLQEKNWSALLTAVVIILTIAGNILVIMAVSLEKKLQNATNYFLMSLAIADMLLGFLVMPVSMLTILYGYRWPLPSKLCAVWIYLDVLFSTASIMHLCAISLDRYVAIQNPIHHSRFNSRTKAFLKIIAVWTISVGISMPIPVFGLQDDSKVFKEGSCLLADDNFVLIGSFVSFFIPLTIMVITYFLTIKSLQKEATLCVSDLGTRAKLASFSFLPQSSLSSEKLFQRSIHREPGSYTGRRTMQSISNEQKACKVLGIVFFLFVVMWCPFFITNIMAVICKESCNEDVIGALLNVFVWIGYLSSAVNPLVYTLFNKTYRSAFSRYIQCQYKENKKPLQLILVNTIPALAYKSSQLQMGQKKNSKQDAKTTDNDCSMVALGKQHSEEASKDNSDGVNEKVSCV

Take `N#CCCN(CCO)CCO`: the Potency result in test [1], in [2], in [3], in [4], in test [5] and in [6] was “inactive” each time. Moreover, the Potency result in [7], in [8], in test [9], in test [10], in test [11] and in test [12] was “inactive” in each case. Moreover, the Potency entry in [13], in test [14], in test [15] and in test [16] was “inactive” throughout.

Take `COC(=O)c1ccc(C(=O)O)cc1`: the Potency entry in test [1], in test [2], in [3], in test [4], in test [5] and in test [6] was “inactive” throughout. The Potency result in test [7], in [17], in [9], in test [10], in test [11] and in test [12] was “inactive” each time. Further, the Potency entry in test [18], in [15] and in [16] was “inactive” throughout.

On to `CC(N=C(NC#N)Nc1ccncc1)C(C)(C)C` (configuration not stated), for which the Potency result in [1], in test [2], in [3], in test [4], in test [5] and in test [6] was “inactive” in each case. Also, the Potency result in [7], in [8], in test [9], in [10], in test [11] and in test [12] was “inactive” in each case. For the same compound, the Potency result in [13], in [18], in test [15] and in [16] was “inactive” each time.

As for `COC(=O)CCSCCC(=O)OC`, the Potency entry in test [1], in test [2], in [3], in [4], in test [5] and in test [6] was “inactive” in each case. The Potency entry in [7], in test [8], in [9], in test [10], in test [11] and in [12] was “inactive” each time. Moreover, the Potency result in test [13], in test [18], in test [14], in test [15] and in test [16] was “inactive” each time.

As to `Nc1cc(Cl)cc(S(=O)(=O)O)c1O`, the Potency result in test [1], in test [2], in [3], in test [4], in test [5] and in test [6] was “inactive” each time. Moreover, the Potency entry in test [7], in [8], in test [9], in test [10], in test [11] and in test [12] was “inactive” throughout. In addition, the Potency entry in test [13], in test [18] and in [15] was “inactive” each time.

As for `O=S(=O)(O)c1cc(O)c2ccc(Nc3ccccc3)cc2c1`, the Potency entry in [1], in test [2], in test [3], in [4], in test [5] and in [6] was “inactive” in each case. Further, the Potency entry in [7], in test [8], in test [9], in test [10], in [11] and in test [12] was “inactive” throughout. Also, the Potency entry in [13], in [18], in test [15] and in test [16] was “inactive” each time.

As to `O=C(O)CNC(=O)CNC(=O)CNC(=O)CSC(=O)c1ccccc1`, the Potency result in test [1], in test [2], in [3], in [4], in [5] and in test [6] was “inactive” in each case. In addition, the Potency result in [7], in test [8], in test [9], in test [10], in [11] and in [12] was “inactive” in each case. Besides, the Potency entry in test [13], in test [18], in test [14], in test [15] and in [16] was “inactive” each time.

In the case of `Clc1ccc2cc3ccccc3cc2c1`, the Potency entry in test [1], in [2], in [3], in test [4], in test [5] and in [6] was “inactive” throughout. Moreover, the Potency result in [7], in test [8], in [9], in test [10], in test [11] and in test [18] was “inactive” in each case. Moreover, the Potency result in [15] and in test [16] was “inactive” in each case. In [17], the Potency was 40.7 µM (active).
